Screens from PubChem BioAssay.
Compounds with a hit are over-represented: about 4% of the library has one in this group of screens.
Peg3 promoter: Peg3 promoter-driven luciferase inhibitors, primary screen, cell-based, HeLa, luciferase luminescence; HeLa PEG-Prom luciferase reporter, overnight; inhibition, % at 20 µM; 360,000 compounds, 1.7% hits; AID 588405, 2011;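 active means inhibition of at least 50% at 20 µM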
TROY NFkB inh: inhibitors of TROY-driven NF-kB signaling, primary screen, Q293 LMP1-TROYcd cells, NF-kB luciferase, uHTS; AID 1347056, 2019; inhibition, % at 10 µM; 360,000 compounds, 0.98% hits; Q293 LMP1-TROYcd NF-kB luciferase reporter, 4 h;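 active means compounds whose plate-normalised and pattern-corrected inhibition of the luciferase reporter signal at the single screening dose is 50% or more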
TWEAK-Fn14 inh: inhibitors of TWEAK-Fn14 signaling, primary screen, luciferase reporter cells, uHTS | TWEAK-stimulated Fn14 reporter cells, luciferase luminescence, 8 h | inhibition, % at 10 µM | 360,000 compounds, 2% hits | AID 1159606, 2016; in the data active means inhibition above about 50%
HIF-2a inh: HIF-2a reporter inhibitors, primary screen, luminescence, 786-0 RCC cells; 786-0 RCC cells HIF-2a reporter, luciferase luminescence, overnight; AID 624352, 2012; 360,000 compounds, 0.72% hits; inhibition, % at 18.8 µM;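 active means inhibition of the luminescence signal of 40% or more relative to plate controls, in a single-dose primary screen at 18.75 µM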
CF NFkB block: inhibitors of PAF-induced NF-kB signaling, primary screen, cell-based, GFP fluorescence, uHTS | 360,000 compounds, 0.86% hits | AID 588850, 2011 | KKLEB NF-kB-GFP reporter, GFP fluorescence overnight | inhibition, % at 5 µM;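 active means at least 50% inhibition at 5 µM, scaled per plate between neutral and stimulator controls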;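 further: PAF is a Pseudomonas aeruginosa culture filtrate used as stimulus; plate controls were PAF-stimulated DMSO wells for no effect and unstimulated DMSO wells for full effect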
KKLEB tox: cytotoxicity in KKLEB CF airway cells, primary screen, cytotoxicity control for CF NF-kB inhibitor project, cell-based, uHTS, fluorescence assay plates; 360,000 compounds, 0.36% hits; KKLEB CF airway cells viability, ATPlite luminescence, overnight; hits give low values; cells stimulated with P. aeruginosa culture filtrate; activity change (cytotoxicity), % at 5 µM; AID 602141, 2011;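 active means corrected activity change at or below -50% at 5 µM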
* = called active by the depositor; . = not tested or not shown.

SMILES | Peg3 promoter | TROY NFkB inh | TWEAK-Fn14 inh | HIF-2a inh | CF NFkB block | KKLEB tox
COc1cc2c(cc1NC(=O)CSc1nc3cc(Cl)ccc3s1)oc1ccccc12 | 12 | 13 | -1 | 4 | 39 | -60*
COc1ccc(CN(C)C[C@H]2OCc3cnnn3CCCC(=O)N([C@H](C)CO)C[C@@H]2C)cc1 | -13 | -1 | 3 | 2 | -1 | 4
COc1ccc(-c2csc(N3CCN(S(=O)(=O)c4ccc5c(c4)NC(=O)CO5)CC3)n2)cc1 | 28 | 18 | 18 | 6 | -22 | 14
COc1cccc(-c2nc(NC3CCCC3)c3ccccc3n2)c1O | 42 | 71* | -2 | -56 | -12 | 6
O=C(O)c1cc(-c2ccc(-c3c(-c4ccc5c(c4)OCO5)noc3-c3ccsc3)cc2)nc2ccccc12 | -242 | 39 | 57* | -241 | -1 | 0
Clc1ccc(-n2ncc3c(NCc4cccnc4)ncnc32)cc1Cl | -336 | 51* | 19 | -266 | 3 | -18
Cc1ccc(-n2ncc3c(NNC(=O)c4ccco4)ncnc32)cc1Cl | -40 | 19 | 50* | -66 | 22 | -13
CCS(=O)(=O)N1CCC(C(=O)Nc2ccccc2OC)CC1 | 11 | 10 | 4 | 17 | 12 | -4
O=C(COC(=O)c1sc2ccccc2c1Cl)NCC1CCCCC1 | 59* | -18 | 12 | 8 | -16 | 9
COc1ccc(NC(=S)Nc2cccc3ccccc23)cc1OC | -29 | 31 | 94* | -109 | -9 | 10
C=CCNc1nc(NCCOC)c2sc(-c3ccccc3)cc2n1 | -21 | -25 | -16 | -63 | -59 | 4
COc1ccc(N(C)C(=O)C2CCCN2S(=O)(=O)c2cccc3nsnc23)cc1 (centres undefined) | 12 | -7 | -10 | 7 | 1 | 0
CCCc1cc(C(=O)Nc2ccc(C(=O)c3ccccc3)cc2)n(C)n1 | 12 | 34 | 27 | 11 | 6 | -9
CCN(Cc1ccc2c(c1)OCCO2)C(=O)CSc1nc(C)nc2sc(C)c(C)c12 | 37 | 58* | 11 | 11 | 8 | -24
CC(C)N1CCC1(C)C(=O)Nc1ccc(-n2cccc2)cc1 (centres undefined) | -11 | -15 | -4 | -13 | -11 | -4
O=C(OCCN1C(=O)c2cccc3c(N4CCOCC4)ccc(c23)C1=O)c1ccccc1Cl | 35 | 73* | 104* | 3 | 10 | -5
CC1Cc2ccccc2N1C(=O)COC(=O)c1ccccc1NCCO (centres undefined) | -93 | 25 | 57* | -85 | 20 | 3
O=C(Nc1cccc2ccccc12)c1ccc([N+](=O)[O-])o1 | 37 | -9 | 26 | 31 | 83* | -24
Clc1ccc(C2Nc3cccc4cccc(c34)N2)c(Cl)c1 | 11 | 7 | 24 | -9 | -6 | -9
O=C(COc1ccc(Br)cc1)Nc1nc(-c2cccnc2)cs1 | 3 | 27 | 7 | -6 | 10 | 1
COC(=O)c1ccc(NS(=O)(=O)c2ccc(-c3cc(C)no3)s2)cc1 | 6 | 3 | 1 | 9 | -18 | 0
CCCCCCCN(c1ccccc1)[C@@H]1C[C@H]2CCCC(=O)N3CC[C@@H](C1)[C@@H]23 | 87* | 38 | 34 | -14 | 48 | -24
CCCC(=O)OCCNc1cc(SCc2ccco2)c2nonc2c1[N+](=O)[O-] | -6 | 4 | 6 | 7 | 8 | 0
N=c1c2c(n(Cc3ccc(Br)cc3)c3c1CCC3)CCCC2 | 22 | 35 | 41 | 15 | 45 | -59*
CS(=O)(=O)c1ccc(Sc2nc3ccccc3[nH]2)c([N+](=O)[O-])c1 | -4 | -3 | 38 | 24 | 11 | 5
SMILES | Peg3 promoter | TROY NFkB inh | TWEAK-Fn14 inh | HIF-2a inh | CF NFkB block | KKLEB tox
CCN(CC)CCN(C(=O)c1ccccc1OC)c1nc2ccc(F)cc2s1 | -50 | 76* | -27 | -95 | -13 | -4
COc1ccc(-c2n[nH]c(C)c2-c2ccc(Cl)cc2)c(O)c1 | 62* | 10 | 2 | 27 | -14 | -5
CCOc1ccc(/C=C2/SC(=S)N(CCC(=O)Nc3ccc(C(=O)O)cc3)C2=O)cc1 | -19 | -59 | -72 | -80 | 14 | 8
CC1(C)CC(=O)C=C(c2ccc(-c3ccc4[nH]ccc4c3)cc2)C1=O | -200 | 49 | 12 | -247 | 4 | -32
COc1cc(NC(=O)COc2ccc(-n3ccnc3)cc2)cc(OC)c1 | 21 | 17 | 2 | 0 | 10 | -15
CCc1ccccc1NC(=O)CN(C)C(=O)Cn1cnc2ccc(Cl)cc2c1=O | 10 | -20 | -8 | 4 | -26 | 16
O=C(CSc1nc2[nH]c(=O)cc(O)c2s1)Nc1nncs1 | 5 | 21 | 8 | 2 | 4 | -23
COc1ccc(-c2ccc(C(=O)Nc3cccc(F)c3)c3occc23)c(C)c1 | -393 | 58* | 50 | -276 | -60 | 0
CC1(C)CC(=O)C(N=Nc2ccc(C(F)(F)F)cc2[N+](=O)[O-])=C(O)C1 | 0 | -8 | -28 | -10 | 2 | -8
COC(=O)c1sccc1NC(=O)Nc1ccc(C(C)=O)cc1 | -19 | 37 | 59* | -62 | -16 | 8
O=S(=O)(c1ccc(NC(=S)NC23CC4CC(CC(C4)C2)C3)cc1)N1CCCCC1 | 48 | 44 | 70* | 11 | 40 | -15
CN1CCN(c2ccc(NC(=O)c3ccco3)cc2Cl)CC1 | -153 | 50* | 39 | -51 | -5 | -1
Cc1ccccc1C(=O)Oc1cc(N)n(S(=O)(=O)c2ccccc2)n1 | 11 | 25 | 55* | 8 | 7 | -8
Clc1ccc(-c2cn3cc(Br)ccc3n2)cc1Cl | -67 | 28 | 58* | -86 | 3 | -7
COc1ccc(/C=C2\CC/C(=C\c3ccc(OC)c(OC)c3)C2=O)cc1OC | -122 | 22 | 56* | -121 | -17 | -41
Cc1cc(N2CCN(S(=O)(=O)c3ccc(Cl)c(Cl)c3)CC2)c2ccccc2n1 | 29 | 20 | 15 | 10 | 2 | -3
CCN(CC)CCn1c(=N)n(CC(O)COc2cccc(C)c2)c2ccccc21 (centres undefined) | 58* | -17 | -25 | 18 | -2 | -18
Nc1ccc2ccccc2c1[N+](=O)[O-] | 19 | -2 | -1 | 2 | -7 | -14
COc1cccc(NC(=O)COC(=O)CNC(=O)C2CCCCC2)c1 | -7 | 22 | -10 | 0 | -2 | 6
COc1cc(CCCN2CCNC[C@@H]2c2ccccc2)cc(OC)c1OC | -17 | -24 | 7 | 6 | -23 | -3
CCN1/C(=C/C=C/C=C/C=C/c2sc3ccccc3[n+]2CC)Sc2ccccc21 | 43 | -1 | -1 | 13 | 5 | -6
COc1ccc(-c2oc3ncnc(NCCCN(C)C)c3c2-c2ccc(OC)cc2)cc1 | 104* | -29 | -33 | 33 | 21 | -20
